From PubChem BioAssay (NCI) come the findings set out here.

This is part of a sample that, as a whole, favours compounds with a hit. Of some 83,000 tested, about 20% had one in any assay.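 The test compound was applied at a single concentration to cells in 96-well plates for 48 hours, and percent growth was recorded.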 Unmarked numbers belong to inactive results. Active and inactive are the calls of the source. How the source made its calls: active means growth percent below 10; inactive means the rest.

Among the test systems are SK-MEL-2 melanoma; EKVX NSCLC; SN12C renal; UO-31 renal; TK-10 renal; CAKI-1 renal; A498 renal; CCRF-CEM leukemia; MOLT-4 leukemia; ACHN renal.
What all share (test): NCI-60 one-dose screen, 48 h (100 = growth as untreated, 0 = no growth, -100 = all killed)
Holding throughout (conditions): 10 µM unless noted

For `CCN(CC)c1ccc(C(=N)c2ccc(N(CC)CC)cc2)cc1`, the growth in the experiment with SK-MEL-2 melanoma was -66.6% (active); in the experiment with EKVX NSCLC, 12.4%; in the experiment with SN12C renal it was 0.751% (active); in the experiment with UO-31 renal, -33.6% (active); in the experiment with TK-10 renal it was 10%; in the experiment with CAKI-1 renal, -9.36% (active). The values for the growth with A498 renal, in the experiment with CCRF-CEM leukemia and in the experiment with MOLT-4 leukemia were -44.3% (active), 12.1% and -23.5% (active), respectively.

Consider `Cc1ccc(C(=O)C2=Cc3cc4ccccc4n3Cc3cnnn32)cc1`, for which the growth with SK-MEL-2 melanoma is 94.4%; in the experiment on EKVX NSCLC, 107%; in the experiment with SN12C renal, 94.5%; in the experiment with TK-10 renal, 94.9%; in the experiment on ACHN renal it was 109%; in the experiment on CAKI-1 renal it was 101%. Besides, the growth with A498 renal was 107%; with CCRF-CEM leukemia, 103%; in the experiment on MOLT-4 leukemia it was 101%.

On to `Fc1ccc(Nc2ncnc3ccc(-c4cnc5[nH]ccc5c4)cc23)cc1Cl`, for which the growth is 29.9% with SK-MEL-2 melanoma; 14.8% with EKVX NSCLC; -14.2% (active) in the experiment with SN12C renal; -73.8% (active) with UO-31 renal; -66.7% (active) with ACHN renal; 77.4% in the experiment with A498 renal. Moreover, the growth is 40% in the experiment with CCRF-CEM leukemia and 45.6% in the experiment on MOLT-4 leukemia.

With `COc1cc2c(=O)n(C3CCCCCC3)c3c4cc[nH]c4ncc3c2cc1OC`, the growth with SK-MEL-2 melanoma is 90.3%; with EKVX NSCLC it was 91.8%; in the experiment on SN12C renal, 55.6%; in the experiment with TK-10 renal, 96.3%; in the experiment on ACHN renal, 70.5%; with CAKI-1 renal, 73.7%. Besides, the growth in the experiment with A498 renal is 24.6%; in the experiment with CCRF-CEM leukemia it was 51.1%; in the experiment on MOLT-4 leukemia, 40.9%.

As to `C=C1CCC2C(C)(CO)C(O)CCC2(C)C1CC(NCc1ccccc1)C1=CCOC1=O` (stereo unspecified), the growth in the experiment on SK-MEL-2 melanoma was 101%; in the experiment with EKVX NSCLC, 100%; with SN12C renal, 93.1%; in the experiment on TK-10 renal, 103%; with ACHN renal it was 100%; in the experiment on CAKI-1 renal it was 90.3%. For the same molecule, the figures for the growth with A498 renal, in the experiment with CCRF-CEM leukemia and with MOLT-4 leukemia were 106%, 105% and 108%, respectively.

With `COc1ccccc1CNCCCN1C(=O)c2ccc3c4c(ccc(c24)C1=O)C(=O)N(CCCNCCCCNCCCN)C3=O`, the growth is -54.6% (active) in the experiment on SK-MEL-2 melanoma; -41% (active) in the experiment with EKVX NSCLC; -32.8% (active) with SN12C renal; -1.99% (active) with UO-31 renal; -10.1% (active) in the experiment on TK-10 renal; 7.3% (active) in the experiment with CAKI-1 renal. Also, the growth was -58.1% (active) in the experiment with A498 renal, -19.1% (active) in the experiment with CCRF-CEM leukemia and -28.4% (active) in the experiment on MOLT-4 leukemia.

For `CC(C)(C)n1cc(-c2ccnc(NCCCNS(=O)(=O)c3ccc(C(F)(F)F)cc3)c2)c(-c2cccc(O)c2)n1`, the growth is 0.948% (active) with SK-MEL-2 melanoma; 36.3% in the experiment with EKVX NSCLC; 40.3% in the experiment with SN12C renal; 92.2% in the experiment on TK-10 renal; 25.3% in the experiment on ACHN renal; 37.8% in the experiment on CAKI-1 renal. The growth was 60.1% in the experiment on A498 renal, 21.4% with CCRF-CEM leukemia and 2.23% (active) in the experiment on MOLT-4 leukemia.

Consider `COc1ccc(/C=C(\C#N)c2cc(OC)c3c(c2)OCO3)cc1`, for which the growth is 43.6% with SK-MEL-2 melanoma; 50.4% in the experiment on EKVX NSCLC; 23.8% with SN12C renal; 39.9% in the experiment with UO-31 renal; 49.6% with TK-10 renal; 40.7% with CAKI-1 renal. Besides, the growth is 35.5% in the experiment on A498 renal, 14.7% in the experiment with CCRF-CEM leukemia and 7.91% (active) in the experiment with MOLT-4 leukemia.

Regarding `CC(C)(C)n1cc(-c2ccnc(NCCNS(=O)(=O)c3ccc(Cl)cc3)c2)c(-c2cccc(O)c2)n1`, the growth was 74.3% with SK-MEL-2 melanoma; 60.2% in the experiment with EKVX NSCLC; 61.6% in the experiment with SN12C renal; 108% in the experiment on TK-10 renal; 76.8% in the experiment with ACHN renal; 71.8% in the experiment with CAKI-1 renal. The growth in the experiment with A498 renal was 69.4%; with CCRF-CEM leukemia, 50.3%; with MOLT-4 leukemia, 31.9%.

As for `C=C1C(=O)O[C@H]2[C@H]1CC/C(Cn1cc(CNC(=O)Cc3cn(C(=O)c4ccc(Cl)cc4)c4ccc(OC)cc34)nn1)=C\CC[C@@]1(C)O[C@@H]21`, the growth is 17.1% with SK-MEL-2 melanoma; 52.6% with EKVX NSCLC; 19.3% with SN12C renal; -46.8% (active) in the experiment on TK-10 renal; 15% in the experiment on ACHN renal; 67.4% in the experiment on CAKI-1 renal. Moreover, the growth in the experiment with A498 renal is 53.7%; in the experiment on CCRF-CEM leukemia, -34% (active); in the experiment on MOLT-4 leukemia, -23.5% (active).

Regarding `O=C1Nc2ccc3c(c2/C1=C\c1cc2c(cc1Br)OCO2)OCO3`, the growth is 42.4% with SK-MEL-2 melanoma; 37.3% in the experiment with EKVX NSCLC; 26.7% in the experiment on SN12C renal; -31.2% (active) in the experiment with TK-10 renal; 11.4% in the experiment with ACHN renal; 19.1% in the experiment on A498 renal. Also, the growth in the experiment with CCRF-CEM leukemia is 10% (active); in the experiment on MOLT-4 leukemia, 35.7%.

Take `c1ccc(-c2cn(-c3ccccc3)c(-c3ccccc3)n2)cc1`: the growth with SK-MEL-2 melanoma was 81.7%; in the experiment with EKVX NSCLC, 89.1%; in the experiment on SN12C renal, 97.7%; in the experiment on TK-10 renal, 81.8%; in the experiment with ACHN renal, 91.1%; in the experiment with CAKI-1 renal, 98.4%. In addition, the growth is 94.5% in the experiment on A498 renal, -25.8% (active) in the experiment on CCRF-CEM leukemia and -13.3% (active) in the experiment with MOLT-4 leukemia.

As for `COc1ccc(C(=O)NC(=O)Nc2cc3c(cc2F)/C(=C/c2[nH]c(C)c(CCC(=O)O)c2C)C(=O)N3)c(F)c1`, the growth with SK-MEL-2 melanoma was 22.1%; in the experiment on EKVX NSCLC, 65.3%; with SN12C renal, 27.6%; with UO-31 renal it was 58.6%; with ACHN renal, 65.5%; in the experiment on A498 renal, 12.3%. For the same molecule, the growth in the experiment on CCRF-CEM leukemia was 7.61% (active); in the experiment with MOLT-4 leukemia, 33.9%.

Take `Cn1c(=O)c2[nH]c(C3CC=CCC3)nc2n(C)c1=O` (stereo unspecified): the growth in the experiment on SK-MEL-2 melanoma is 97.6%; in the experiment with EKVX NSCLC it was 113%; in the experiment with SN12C renal, 99.4%; in the experiment on TK-10 renal, 112%; with ACHN renal it was 101%; with CAKI-1 renal it was 118%. The growth was 104% with CCRF-CEM leukemia and 123% with MOLT-4 leukemia.

Turning to `COc1ccc(C(=O)c2cc(OC)c3c(c2)OCO3)cc1O`, the growth in the experiment with SK-MEL-2 melanoma was 71.7%; in the experiment with EKVX NSCLC, 58.4%; in the experiment with SN12C renal, 31.4%; in the experiment on UO-31 renal, 46.6%; in the experiment with TK-10 renal, 66%; with CAKI-1 renal, 55.5%. In addition, the growth was 61.9% in the experiment on A498 renal, 16.5% with CCRF-CEM leukemia and 17.8% in the experiment on MOLT-4 leukemia.
